# Measured values from article PMC5540273 (PLoS ONE, 2017).
# Tests used:
# Conditions in all cases: concentration: 1 μM,replicates: in singlicate; n = 1
# ERK1 = tested on: T1, ERK1
# T1 construct: gene MAPK3
# ERK2 = tested on: T2, ERK2
# T2 construct: gene MAPK1
# ERK3 = tested on: T3, ERK3
# T3 construct: gene MAPK6
# ERK4 = tested on: T4, ERK4
# T4 construct: gene MAPK4
# ERK5 = tested on: T5, ERK5
# T5 construct: gene MAPK7
# ERK8 = tested on: T6, ERK8
# T6 construct: gene MAPK15
# ERN1 = tested on: ERN1
# FAK = tested on: T7, FAK
# T7 construct: gene PTK2
# FER = tested on: FER
# FES = tested on: FES
# 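Note: KINOMEscan kinase panel screen.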
SMILES,%Inh (ERK1) [%],%Inh (ERK2) [%],%Inh (ERK3) [%],%Inh (ERK4) [%],%Inh (ERK5) [%],%Inh (ERK8) [%],%Inh (ERN1) [%],%Inh (FAK) [%],%Inh (FER) [%],%Inh (FES) [%]
Cc1nnc(-c2ccc3occ(-c4ccc(S(C)=O)cc4)c3n2)o1 (stereo not shown),0,19,0,0,0,0,0,0,0,15
O=C(Nc1cccc(Oc2ccc3nccn3n2)c1)Nc1cccc(C(F)(F)F)c1,0,0,0,1,2,18,6,2,0,2
Cc1cccc(-c2nc(Nc3ccncc3)c3sccc3n2)n1 [GW869641],5,18,3,26,0,2,32,2,9,7
O=C(Nc1ccc(Oc2ccc3nc(NC(=O)C4CC4)cn3n2)c(F)c1)c1cccn(-c2ccccc2)c1=O,0,10,0,5,21,9,0,13,37,13
Cl.Cl.NC[C@H](CC1CCCCC1)NC(=O)c1ccc(-c2ccnc3[nH]ccc23)s1 [GSK1581428],18,31,0,0,0,78,6,48,14,5
CCCC(=O)Nc1n[nH]c2ncccc12 [SB-601436],0,0,0,0,0,0,0,0,0,12
Cc1ccc2c(-c3ccnc(Nc4ccc(C(F)(F)F)cc4)n3)cnn2n1 [GW819776],19,3,22,0,0,99.4,17,13,18,10
